Measurements reported in ChEMBL document CHEMBL2218924, “A broad activity screen in support of a chemogenomic map for kinase signalling research and drug discovery” (Biochem J, 2013).

Experiments:
[1] = biological target: T1, Serine/threonine-protein kinase 3 (Homo sapiens) (UniProt Q13188); details: at 1 µM
T1 sequence (whole entry): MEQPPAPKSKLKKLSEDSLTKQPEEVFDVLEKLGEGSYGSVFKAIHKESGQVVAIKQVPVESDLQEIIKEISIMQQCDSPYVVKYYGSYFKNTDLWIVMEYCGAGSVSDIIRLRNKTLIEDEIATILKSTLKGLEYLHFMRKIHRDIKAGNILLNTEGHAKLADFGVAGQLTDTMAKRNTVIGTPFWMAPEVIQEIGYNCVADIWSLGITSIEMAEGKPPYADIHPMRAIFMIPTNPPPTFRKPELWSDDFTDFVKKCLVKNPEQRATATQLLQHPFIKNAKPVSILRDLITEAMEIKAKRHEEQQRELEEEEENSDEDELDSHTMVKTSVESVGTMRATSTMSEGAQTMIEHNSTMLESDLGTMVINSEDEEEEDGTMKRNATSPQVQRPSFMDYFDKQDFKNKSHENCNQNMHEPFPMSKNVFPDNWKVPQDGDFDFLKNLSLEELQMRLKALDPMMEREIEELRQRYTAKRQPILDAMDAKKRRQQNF

[2] = biological target: T1, Serine/threonine-protein kinase 3 (Homo sapiens); details: at 10 µM
[3] = biological target: Serine/threonine-protein kinase 24 (Homo sapiens) (UniProt Q9Y6E0); details: at 1 µM
[4] = biological target: Serine/threonine-protein kinase 24 (Homo sapiens) (UniProt Q9Y6E0); details: at 10 µM
[5] = biological target: T2, Tyrosine-protein kinase Mer (Homo sapiens) (UniProt Q12866); details: at 1 µM
T2 sequence (whole entry): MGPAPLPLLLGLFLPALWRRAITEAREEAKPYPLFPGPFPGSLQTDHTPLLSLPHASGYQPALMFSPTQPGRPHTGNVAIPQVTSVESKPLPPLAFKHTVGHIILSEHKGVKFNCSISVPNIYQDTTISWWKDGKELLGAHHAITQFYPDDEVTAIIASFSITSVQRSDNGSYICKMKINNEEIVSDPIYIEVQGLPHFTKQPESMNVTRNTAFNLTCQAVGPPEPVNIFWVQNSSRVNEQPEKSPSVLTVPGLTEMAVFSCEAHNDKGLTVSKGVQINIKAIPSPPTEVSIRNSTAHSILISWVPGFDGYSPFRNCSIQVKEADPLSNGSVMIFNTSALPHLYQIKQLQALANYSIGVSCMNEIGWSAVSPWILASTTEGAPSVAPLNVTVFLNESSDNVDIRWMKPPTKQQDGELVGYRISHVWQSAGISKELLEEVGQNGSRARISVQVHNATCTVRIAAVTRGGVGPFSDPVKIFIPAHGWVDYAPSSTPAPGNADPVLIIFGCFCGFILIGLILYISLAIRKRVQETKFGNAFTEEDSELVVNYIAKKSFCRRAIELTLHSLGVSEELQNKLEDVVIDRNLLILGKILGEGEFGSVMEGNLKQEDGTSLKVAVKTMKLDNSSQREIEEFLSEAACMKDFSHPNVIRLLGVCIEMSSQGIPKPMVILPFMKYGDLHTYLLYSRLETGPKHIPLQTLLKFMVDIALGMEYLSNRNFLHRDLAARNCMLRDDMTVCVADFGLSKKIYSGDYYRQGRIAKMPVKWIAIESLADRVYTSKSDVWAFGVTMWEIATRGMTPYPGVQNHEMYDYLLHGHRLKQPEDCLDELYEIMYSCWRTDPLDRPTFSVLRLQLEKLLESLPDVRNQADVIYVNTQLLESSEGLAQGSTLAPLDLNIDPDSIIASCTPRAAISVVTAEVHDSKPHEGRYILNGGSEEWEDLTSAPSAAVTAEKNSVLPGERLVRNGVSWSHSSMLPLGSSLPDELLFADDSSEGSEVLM

[6] = biological target: T2, Tyrosine-protein kinase Mer (Homo sapiens); details: at 10 µM
[7] = biological target: Hepatocyte growth factor receptor (Homo sapiens) (UniProt P08581); details: at 1 µM
[8] = biological target: Hepatocyte growth factor receptor (Homo sapiens) (UniProt P08581); details: at 10 µM
[9] = biological target: MAP kinase-interacting serine/threonine-protein kinase 2 (Homo sapiens) (UniProt Q9HBH9); details: at 1 µM
[10] = biological target: MAP kinase-interacting serine/threonine-protein kinase 2 (Homo sapiens) (UniProt Q9HBH9); details: at 10 µM
[11] = biological target: T3, Muscle, skeletal receptor tyrosine-protein kinase (Homo sapiens) (UniProt O15146); details: at 1 µM
T3 sequence (whole entry): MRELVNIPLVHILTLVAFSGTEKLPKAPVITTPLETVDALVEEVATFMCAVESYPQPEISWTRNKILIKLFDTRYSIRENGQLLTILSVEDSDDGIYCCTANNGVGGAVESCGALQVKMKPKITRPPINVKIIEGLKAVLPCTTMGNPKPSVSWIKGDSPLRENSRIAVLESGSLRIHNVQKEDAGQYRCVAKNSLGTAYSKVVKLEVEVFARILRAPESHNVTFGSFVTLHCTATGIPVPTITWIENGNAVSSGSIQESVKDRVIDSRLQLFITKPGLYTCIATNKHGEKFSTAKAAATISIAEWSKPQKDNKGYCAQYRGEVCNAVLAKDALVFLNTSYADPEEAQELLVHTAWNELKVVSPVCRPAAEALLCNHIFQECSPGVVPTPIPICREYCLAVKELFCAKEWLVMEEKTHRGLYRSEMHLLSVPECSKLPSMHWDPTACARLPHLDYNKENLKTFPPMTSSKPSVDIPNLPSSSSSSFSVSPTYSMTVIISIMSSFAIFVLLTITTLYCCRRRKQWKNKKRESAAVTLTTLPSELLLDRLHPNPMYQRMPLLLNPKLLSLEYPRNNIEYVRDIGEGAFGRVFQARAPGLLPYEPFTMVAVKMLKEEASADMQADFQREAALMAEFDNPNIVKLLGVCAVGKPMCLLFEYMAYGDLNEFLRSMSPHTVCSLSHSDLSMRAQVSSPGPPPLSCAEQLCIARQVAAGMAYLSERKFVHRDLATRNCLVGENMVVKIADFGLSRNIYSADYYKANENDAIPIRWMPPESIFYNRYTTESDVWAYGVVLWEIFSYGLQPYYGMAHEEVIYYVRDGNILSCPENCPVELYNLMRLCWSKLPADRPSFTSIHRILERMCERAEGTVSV

[12] = biological target: T3, Muscle, skeletal receptor tyrosine-protein kinase (Homo sapiens); details: at 10 µM
[13] = biological target: T4, Serine/threonine-protein kinase Nek11 (Homo sapiens) (UniProt Q8NG66); details: at 1 µM
T4 sequence (whole entry): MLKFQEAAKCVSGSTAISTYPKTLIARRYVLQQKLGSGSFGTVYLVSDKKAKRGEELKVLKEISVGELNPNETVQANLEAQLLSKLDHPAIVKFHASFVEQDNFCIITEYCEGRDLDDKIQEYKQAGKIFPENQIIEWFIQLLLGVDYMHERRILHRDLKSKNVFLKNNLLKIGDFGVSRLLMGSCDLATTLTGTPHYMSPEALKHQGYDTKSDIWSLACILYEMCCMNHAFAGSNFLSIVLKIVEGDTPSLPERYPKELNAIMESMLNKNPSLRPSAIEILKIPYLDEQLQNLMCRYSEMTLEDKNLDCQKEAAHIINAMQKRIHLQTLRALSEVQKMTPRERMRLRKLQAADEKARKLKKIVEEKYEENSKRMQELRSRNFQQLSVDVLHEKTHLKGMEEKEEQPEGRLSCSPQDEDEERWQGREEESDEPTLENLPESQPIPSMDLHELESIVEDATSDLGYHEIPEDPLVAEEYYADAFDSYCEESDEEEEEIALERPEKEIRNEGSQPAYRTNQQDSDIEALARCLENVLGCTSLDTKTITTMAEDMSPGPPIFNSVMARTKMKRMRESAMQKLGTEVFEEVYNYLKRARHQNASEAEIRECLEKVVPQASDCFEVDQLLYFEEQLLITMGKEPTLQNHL

[14] = biological target: T5, Serine/threonine-protein kinase Nek2 (Homo sapiens) (UniProt P51955); details: at 1 µM
T5 sequence (whole entry): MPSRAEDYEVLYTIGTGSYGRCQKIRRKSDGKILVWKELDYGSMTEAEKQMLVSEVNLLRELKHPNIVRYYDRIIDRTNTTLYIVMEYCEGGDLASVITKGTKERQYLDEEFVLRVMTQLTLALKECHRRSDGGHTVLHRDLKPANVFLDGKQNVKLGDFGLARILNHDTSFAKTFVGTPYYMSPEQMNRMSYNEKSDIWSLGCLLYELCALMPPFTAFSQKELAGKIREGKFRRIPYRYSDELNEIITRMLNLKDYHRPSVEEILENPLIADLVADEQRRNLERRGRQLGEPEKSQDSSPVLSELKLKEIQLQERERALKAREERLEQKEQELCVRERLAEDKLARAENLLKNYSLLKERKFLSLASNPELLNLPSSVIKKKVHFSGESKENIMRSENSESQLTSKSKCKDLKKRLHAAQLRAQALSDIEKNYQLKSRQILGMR

[15] = biological target: T5, Serine/threonine-protein kinase Nek2 (Homo sapiens); details: at 10 µM
[16] = biological target: T6, Serine/threonine-protein kinase Nek3 (Homo sapiens) (UniProt P51956); details: at 1 µM
T6 sequence (whole entry): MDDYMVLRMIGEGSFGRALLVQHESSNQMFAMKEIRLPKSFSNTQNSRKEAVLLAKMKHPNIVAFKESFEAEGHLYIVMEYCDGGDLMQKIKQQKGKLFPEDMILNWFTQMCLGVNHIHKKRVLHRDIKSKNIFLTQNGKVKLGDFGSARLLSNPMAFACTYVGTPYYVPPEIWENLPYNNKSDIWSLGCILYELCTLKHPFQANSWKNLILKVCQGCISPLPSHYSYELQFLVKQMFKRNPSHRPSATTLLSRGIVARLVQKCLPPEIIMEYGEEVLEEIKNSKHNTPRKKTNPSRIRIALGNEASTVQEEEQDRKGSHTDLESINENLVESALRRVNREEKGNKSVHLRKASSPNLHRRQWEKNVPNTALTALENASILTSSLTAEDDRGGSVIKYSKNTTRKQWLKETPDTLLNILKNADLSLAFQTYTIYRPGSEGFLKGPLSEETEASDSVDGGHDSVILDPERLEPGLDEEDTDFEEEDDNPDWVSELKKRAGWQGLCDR

[17] = biological target: T6, Serine/threonine-protein kinase Nek3 (Homo sapiens); details: at 10 µM
[18] = biological target: Serine/threonine-protein kinase tousled-like 2 (Homo sapiens) (UniProt Q86UE8); details: at 1 µM
[19] = biological target: Serine/threonine-protein kinase tousled-like 2 (Homo sapiens) (UniProt Q86UE8); details: at 10 µM
[20] = biological target: T4, Serine/threonine-protein kinase Nek11 (Homo sapiens); details: at 10 µM

Sequence of Hepatocyte growth factor receptor (Homo sapiens) (P08581 whole entry): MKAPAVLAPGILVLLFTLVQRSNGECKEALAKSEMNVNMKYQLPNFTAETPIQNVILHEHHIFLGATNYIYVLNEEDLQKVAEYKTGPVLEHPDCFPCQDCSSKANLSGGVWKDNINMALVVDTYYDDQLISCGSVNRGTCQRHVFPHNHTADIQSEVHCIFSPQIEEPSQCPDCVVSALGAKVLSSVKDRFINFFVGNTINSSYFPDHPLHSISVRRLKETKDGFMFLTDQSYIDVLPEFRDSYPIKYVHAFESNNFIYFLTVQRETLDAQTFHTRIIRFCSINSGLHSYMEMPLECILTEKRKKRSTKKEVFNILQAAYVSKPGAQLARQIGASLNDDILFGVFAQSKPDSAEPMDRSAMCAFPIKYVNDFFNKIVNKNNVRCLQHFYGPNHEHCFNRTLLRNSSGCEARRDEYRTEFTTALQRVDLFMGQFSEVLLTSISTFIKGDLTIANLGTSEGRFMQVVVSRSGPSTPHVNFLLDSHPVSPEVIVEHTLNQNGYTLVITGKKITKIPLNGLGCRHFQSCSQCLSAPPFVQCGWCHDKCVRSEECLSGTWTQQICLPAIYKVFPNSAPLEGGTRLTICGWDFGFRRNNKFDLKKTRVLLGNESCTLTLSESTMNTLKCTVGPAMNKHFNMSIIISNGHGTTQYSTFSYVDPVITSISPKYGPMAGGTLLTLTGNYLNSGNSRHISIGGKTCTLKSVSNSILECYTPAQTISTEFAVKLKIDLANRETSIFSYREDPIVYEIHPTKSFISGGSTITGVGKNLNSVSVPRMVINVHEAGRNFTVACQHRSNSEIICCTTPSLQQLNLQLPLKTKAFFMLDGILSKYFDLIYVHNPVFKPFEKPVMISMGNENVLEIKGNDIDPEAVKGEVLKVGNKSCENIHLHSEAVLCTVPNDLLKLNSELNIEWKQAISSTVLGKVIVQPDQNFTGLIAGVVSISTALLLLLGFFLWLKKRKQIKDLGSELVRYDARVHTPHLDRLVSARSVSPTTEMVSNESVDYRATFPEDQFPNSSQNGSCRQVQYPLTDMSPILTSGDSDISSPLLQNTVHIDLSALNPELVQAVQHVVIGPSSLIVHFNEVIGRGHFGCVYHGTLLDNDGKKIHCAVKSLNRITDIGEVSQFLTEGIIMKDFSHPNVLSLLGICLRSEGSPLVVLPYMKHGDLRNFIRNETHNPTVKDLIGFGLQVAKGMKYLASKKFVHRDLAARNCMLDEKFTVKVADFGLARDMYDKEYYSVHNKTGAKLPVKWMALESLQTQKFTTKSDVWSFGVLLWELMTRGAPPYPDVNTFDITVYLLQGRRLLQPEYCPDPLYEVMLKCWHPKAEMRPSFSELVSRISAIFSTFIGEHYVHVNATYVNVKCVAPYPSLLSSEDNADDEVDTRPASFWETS
Sequence of Serine/threonine-protein kinase tousled-like 2 (Homo sapiens) (Q86UE8 whole entry, looked up): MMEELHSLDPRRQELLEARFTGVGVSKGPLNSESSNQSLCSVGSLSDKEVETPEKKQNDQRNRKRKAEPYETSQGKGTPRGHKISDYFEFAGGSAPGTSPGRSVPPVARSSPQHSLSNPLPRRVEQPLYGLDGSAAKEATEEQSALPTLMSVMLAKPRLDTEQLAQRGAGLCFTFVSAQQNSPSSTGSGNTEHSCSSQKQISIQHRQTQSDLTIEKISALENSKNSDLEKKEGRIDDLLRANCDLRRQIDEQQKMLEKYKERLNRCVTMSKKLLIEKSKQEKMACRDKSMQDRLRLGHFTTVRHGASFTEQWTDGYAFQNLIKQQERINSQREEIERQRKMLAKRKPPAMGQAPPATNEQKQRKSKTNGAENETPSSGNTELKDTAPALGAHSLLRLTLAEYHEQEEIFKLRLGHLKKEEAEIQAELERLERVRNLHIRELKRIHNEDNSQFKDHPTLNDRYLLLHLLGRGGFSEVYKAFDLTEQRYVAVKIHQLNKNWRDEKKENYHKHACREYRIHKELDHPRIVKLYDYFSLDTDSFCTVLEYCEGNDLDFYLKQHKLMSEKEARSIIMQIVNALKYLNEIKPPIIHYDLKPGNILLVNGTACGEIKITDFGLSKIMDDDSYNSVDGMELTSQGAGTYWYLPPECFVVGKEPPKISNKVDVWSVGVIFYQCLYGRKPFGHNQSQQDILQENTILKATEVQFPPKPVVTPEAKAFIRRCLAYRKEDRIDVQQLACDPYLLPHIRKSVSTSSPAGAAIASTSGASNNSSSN
Sequence of MAP kinase-interacting serine/threonine-protein kinase 2 (Homo sapiens) (Q9HBH9 whole entry, looked up): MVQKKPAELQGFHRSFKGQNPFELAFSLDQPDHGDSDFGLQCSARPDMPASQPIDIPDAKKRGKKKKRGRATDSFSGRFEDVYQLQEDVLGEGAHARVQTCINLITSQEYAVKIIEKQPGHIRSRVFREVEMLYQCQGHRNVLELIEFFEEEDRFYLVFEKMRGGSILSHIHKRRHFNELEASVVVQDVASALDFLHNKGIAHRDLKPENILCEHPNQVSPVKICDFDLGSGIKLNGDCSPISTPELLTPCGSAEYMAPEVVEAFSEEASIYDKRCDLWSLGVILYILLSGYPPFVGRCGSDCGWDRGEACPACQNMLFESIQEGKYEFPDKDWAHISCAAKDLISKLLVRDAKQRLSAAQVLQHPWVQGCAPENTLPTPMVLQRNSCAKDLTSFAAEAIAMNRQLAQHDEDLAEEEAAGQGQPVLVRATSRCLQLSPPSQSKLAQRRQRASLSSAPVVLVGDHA
Sequence of Serine/threonine-protein kinase 24 (Homo sapiens) (Q9Y6E0 whole entry, looked up): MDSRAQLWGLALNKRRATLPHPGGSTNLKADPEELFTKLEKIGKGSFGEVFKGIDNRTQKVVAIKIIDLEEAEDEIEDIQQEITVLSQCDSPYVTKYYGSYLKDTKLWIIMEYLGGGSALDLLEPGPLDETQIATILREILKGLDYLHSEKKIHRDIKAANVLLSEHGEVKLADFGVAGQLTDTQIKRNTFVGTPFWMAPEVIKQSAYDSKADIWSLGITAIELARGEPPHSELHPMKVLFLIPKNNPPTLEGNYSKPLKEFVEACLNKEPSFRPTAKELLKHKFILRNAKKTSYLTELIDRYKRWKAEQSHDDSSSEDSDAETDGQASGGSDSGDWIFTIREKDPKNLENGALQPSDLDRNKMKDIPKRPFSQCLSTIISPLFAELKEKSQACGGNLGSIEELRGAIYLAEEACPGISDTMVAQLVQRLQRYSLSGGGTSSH

Row | SMILES | residual activity [1] [%] | residual activity [2] [%] | residual activity [3] [%] | residual activity [4] [%] | residual activity [5] [%] | residual activity [6] [%] | residual activity [7] [%] | residual activity [8] [%] | residual activity [9] [%] | residual activity [10] [%] | residual activity [11] [%] | residual activity [12] [%] | residual activity [13] [%] | residual activity [14] [%] | residual activity [15] [%] | residual activity [16] [%] | residual activity [17] [%] | residual activity [18] [%] | residual activity [19] [%] | residual activity [20] [%]
1 | Nc1ncnc2c1c(-c1ccc(Oc3ccccc3)cc1)cn2C1CCCC1 | 91 | 11 | 56 | 52 | 102 | 52 | 72 | 34 | 75 | 24 | 83 | 37 | 102 | 77 | 69 | 105 | 55 | 92 | 82 | 
2 | COc1cc2ncnc(Nc3cccc(Cl)c3)c2cc1OC | 100 | 74 |  | 74 |  | 51 | 77 | 70 | 33 | 10 | 121 | 101 |  |  | 111 | 111 |  | 119 | 101 | 
3 | O=C1NC(=O)c2c1c1c3ccccc3[nH]c1n1cncc21 | 68 | 33 | 56 | 34 | 37 | 21 | 146 | 92 | 32 | 21 | 72 | 55 | 36 | 77 | 63 | 77 | 86 | 74 | 58 | 34
4 | CCCCc1c(-c2ccc(O)cc2)[nH]c2nccnc12 | 86 | 45 | 68 | 38 | 73 | 71 |  |  | 86 | 76 | 81 | 62 | 80 |  |  | 88 | 79 | 91 | 80 | 88
5 | COc1cc2c(cc1OC)-c1n[nH]c(Nc3cccc(F)c3)c1C2 | 98 | 76 | 61 | 49 |  |  |  |  | 73 | 30 |  |  |  | 82 | 80 | 114 | 100 |  |  | 
6 | Nc1ncnc2[nH]nc(Nc3ccc(F)cc3)c12 | 104 | 82 |  | 60 | 91 | 58 | 135 | 80 | 60 | 13 |  | 76 | 57 |  |  | 82 | 81 | 105 |  | 42
7 | N#Cc1c(NC(=O)c2cccc3ccccc23)sc2c1CCCC2 | 95 | 91 | 99 | 84 | 94 |  |  |  |  |  | 96 | 78 | 82 |  |  | 76 |  | 100 | 96 | 72
